Measured values reported in PubChem BioAssay (Tox21).
Records with an inconclusive call do not appear. The source made the active and inactive calls. Unless noted, the call rests on the fitted dose curve. Square brackets hold non-standard residues; d marks the D form. Peptide text beside a SMILES is read from it. * marks the point of attachment. Sta = CC(C)C[C@H](N)[C@@H](O)CC(=O)O; Isovaleryl = CC(C)CC(=O)*

How the values were obtained:
[1] = target: Gonadotropin-releasing hormone receptor (Homo sapiens) (UniProt P30968); experiment: Human gonadotropin-releasing hormone receptor (GnRHR) small molecule agonists, calcium flux assay in GnRHR-HEK293 cells (AID 1920063); further: nearly all actives have a fitted effect of over 35% in size
Chain of Gonadotropin-releasing hormone receptor (Homo sapiens) (P30968 whole entry, looked up): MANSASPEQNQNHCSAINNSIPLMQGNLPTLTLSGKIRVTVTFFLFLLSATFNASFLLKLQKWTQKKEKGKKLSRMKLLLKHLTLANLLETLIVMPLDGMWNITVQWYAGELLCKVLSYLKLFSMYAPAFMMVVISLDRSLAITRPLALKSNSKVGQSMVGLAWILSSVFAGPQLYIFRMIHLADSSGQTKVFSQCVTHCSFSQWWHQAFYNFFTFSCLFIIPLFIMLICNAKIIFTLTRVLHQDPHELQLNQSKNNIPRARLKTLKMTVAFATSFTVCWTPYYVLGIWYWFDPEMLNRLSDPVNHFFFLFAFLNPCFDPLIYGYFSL
Method in brief: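 Cells: HEK293 stably expressing human GnRHR. Steps: overnight (18 h) culture, 1 h calcium dye loading at 37 C, compound addition, kinetic fluorescence read at 480/540 nm. Each compound tested at 15 concentrations in triplicate.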

[2] = G protein-coupled receptor (GPCR) small molecule agonists, calcium flux assay: HEK293 wild type cell line counter screen (AID 1920065)
Method in brief: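 Counter-screen of the Tox21 10K library for non-specific calcium release: dye-loaded cells received compounds in DMSO and were monitored by kinetic fluorescence (480/540 nm, 3 min). Fifteen concentrations, run in triplicate.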

[3] = p53 small molecule agonists, cell-based qHTS assay with human liver microsomes (AID 1963577);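 further: p53 response element beta-lactamase reporter cells with liver microsomes plus NADPH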
Method in brief: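 HLM-supplemented p53RE-bla reporter assay: 16 h compound exposure at 37 C, microsomes and NADPH each 0.5 mg/mL final, read by fluorescence intensity.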

[4] = p53 small molecule agonists, cell-based qHTS assay with rat liver microsomes (AID 1963578)
Method in brief: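 Quantitative HTS of the Tox21 10K library: p53RE-bla cells, rat liver microsomes plus NADPH at 0.5 mg/mL final each, 16 h at 37 C, beta-lactamase fluorescence detection.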

[5] = p53 small molecule agonists, cell-based qHTS assay with human liver microsomes: qHTS cell viability counter screen (AID 1963579); further: nearly all actives have a fitted effect of over 45% in size
Method in brief: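 Viability of p53RE-bla cells is measured as CellTiter-Glo luminescence following a 16 h, 37 C incubation with compound, liver microsomes from human donors and NADPH.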

[6] = p53 small molecule agonists, cell-based qHTS assay with rat liver microsomes: qHTS cell viability counter screen (AID 1963580); further: nearly all actives have a fitted effect of over 45% in size
Method in brief: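 p53RE-bla HCT-116 cells (4,000/well) rested 5 h at 37 C, then given Tox21 compounds in DMSO with rat liver microsomes (0.5 mg/mL final) plus NADPH (0.5 mg/mL final) for 16 h at 37 C. Viability read by CellTiter-Glo luminescence after 30 min at room temperature.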

[7] = p53 small molecule agonists, cell-based qHTS assay: qHTS cell viability counter screen (AID 1963581); further: nearly all actives have a fitted effect of over 45% in size
Method in brief: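 Cells: HCT-116 with p53 response element-driven beta-lactamase. Treatment: 16 h, 37 C, compounds in DMSO. Read: CellTiter-Glo luminescence after 30 min RT.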

[8] = p53 small molecule agonists, cell-based qHTS assay (AID 1963582; active means well fitted activation curve with a large enough effect in the signal ratio in the repeat runs, not every such curve was filed as active; the % refers to the signal ratio)
Method in brief: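 Quantitative HTS in p53RE-bla cells: after a 5 h settling period, compounds delivered in DMSO were left on cells for 16 h at 37 C, and reporter induction was measured as fluorescence following 2 h substrate loading.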

[9] = target: Muscarinic acetylcholine receptor M1 (Homo sapiens) (UniProt P11229); experiment: Cholinergic receptor muscarinic 1 (CHRM1) small molecule agonists, cell-based qHTS assay (AID 1963589); further: nearly all actives have a fitted effect of over 35% in size
Chain of Muscarinic acetylcholine receptor M1 (Homo sapiens) (P11229 whole entry, looked up): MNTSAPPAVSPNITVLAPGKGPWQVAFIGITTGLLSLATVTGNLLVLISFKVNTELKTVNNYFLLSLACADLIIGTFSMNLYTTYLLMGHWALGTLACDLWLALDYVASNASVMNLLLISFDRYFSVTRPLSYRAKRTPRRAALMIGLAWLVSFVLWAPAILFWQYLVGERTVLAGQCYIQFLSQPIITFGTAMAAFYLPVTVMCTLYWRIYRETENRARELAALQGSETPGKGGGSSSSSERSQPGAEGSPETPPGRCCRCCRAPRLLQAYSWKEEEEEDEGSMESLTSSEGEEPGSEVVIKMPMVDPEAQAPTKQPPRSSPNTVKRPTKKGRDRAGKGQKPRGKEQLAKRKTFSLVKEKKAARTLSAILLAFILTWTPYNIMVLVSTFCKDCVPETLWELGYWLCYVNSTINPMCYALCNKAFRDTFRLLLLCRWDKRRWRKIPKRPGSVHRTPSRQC
Method in brief: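 Agonist-mode qHTS in CHO cells stably carrying human muscarinic M1. Intracellular calcium is tracked by fluorescence every second after compound transfer; each compound runs at 15 concentrations in three independent runs.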

[10] = cAMP Responsive Elements (CRE) small molecule agonists, cell-based qHTS assay (AID 1963590)
Method in brief: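 Agonist mode qHTS in CRE-bla HEK 293T cells: compounds dosed from DMSO for 3 h at 37 C/5% CO2, followed by LiveBLAzer B/G FRET substrate for 2 h at room temperature.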

[11] = target: Beta-2 adrenergic receptor (Homo sapiens) (UniProt P07550); experiment: Adrenergic beta2 receptor (ADRB2) small molecule antagonists, cell-based qHTS assay (AID 1963592); further: series mostly up to about 92 µM; nearly all actives have a fitted effect of over 50% in size
Chain of Beta-2 adrenergic receptor (Homo sapiens) (P07550 whole entry, looked up): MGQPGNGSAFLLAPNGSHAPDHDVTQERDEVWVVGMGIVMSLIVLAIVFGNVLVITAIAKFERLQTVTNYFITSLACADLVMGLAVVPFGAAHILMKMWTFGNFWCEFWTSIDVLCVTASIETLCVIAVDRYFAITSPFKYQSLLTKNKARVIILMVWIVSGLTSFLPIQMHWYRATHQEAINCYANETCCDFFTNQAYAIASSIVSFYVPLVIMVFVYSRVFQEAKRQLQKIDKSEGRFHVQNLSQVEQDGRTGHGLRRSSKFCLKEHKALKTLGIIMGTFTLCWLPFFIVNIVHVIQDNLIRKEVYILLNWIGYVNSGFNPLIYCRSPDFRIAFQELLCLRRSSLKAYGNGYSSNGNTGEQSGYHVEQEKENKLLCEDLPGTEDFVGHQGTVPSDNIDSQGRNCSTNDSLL
Method in brief: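 Cells (CHO, stable ADRB2 overexpression) incubated 18-20hr at 37C; compounds added from DMSO; agonist mix (1nM isoproterenol, 100uM IBMX, 25uM Ro-20-1724) added; 0.5hr RT; d2-cAMP and anti-cAMP-cryptate added; 1hr RT; 665/615 nm read.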

[12] = target: D(2) dopamine receptor (Homo sapiens) (UniProt P14416); experiment: Dopamine D2 receptor (DRD2) small molecule antagonists, cell-based qHTS assay (AID 1963595; active means well fitted inhibition curve with a large enough effect in the signal ratio in the repeat runs, with a control signal flat; the % refers to the signal ratio)
Chain of D(2) dopamine receptor (Homo sapiens) (P14416 whole entry, looked up): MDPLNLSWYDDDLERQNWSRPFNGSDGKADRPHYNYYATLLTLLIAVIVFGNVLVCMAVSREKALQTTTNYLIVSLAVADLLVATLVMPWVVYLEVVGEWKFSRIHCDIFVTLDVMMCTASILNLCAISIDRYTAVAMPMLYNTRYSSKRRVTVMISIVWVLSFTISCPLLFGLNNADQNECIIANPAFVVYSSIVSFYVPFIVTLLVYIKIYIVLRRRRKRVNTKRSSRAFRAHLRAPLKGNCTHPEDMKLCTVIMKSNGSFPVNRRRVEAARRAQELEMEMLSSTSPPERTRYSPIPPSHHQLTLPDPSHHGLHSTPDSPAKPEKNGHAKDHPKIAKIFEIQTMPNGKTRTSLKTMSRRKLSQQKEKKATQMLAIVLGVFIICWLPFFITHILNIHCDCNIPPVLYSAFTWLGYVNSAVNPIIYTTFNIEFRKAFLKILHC
Method in brief: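 Cells were plated and grown for 24 h at 37 °C. Ro20-1724 (0.1 mM final) went in first, then compound for 10 min. NKH477 (200 nM) with quinpirole (12 nM) followed for 30 min at RT, then HTRF detection reagents for 1 h.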

[13] = target: 5-hydroxytryptamine receptor 2A (Homo sapiens) (UniProt P28223); experiment: 5-hydroxytryptamine receptor 2A (HTR2A) small molecule antagonists, cell-based qHTS assay (AID 1963586); further: nearly all actives have a fitted effect of over 45% in size
Chain of 5-hydroxytryptamine receptor 2A (Homo sapiens) (P28223 whole entry, looked up): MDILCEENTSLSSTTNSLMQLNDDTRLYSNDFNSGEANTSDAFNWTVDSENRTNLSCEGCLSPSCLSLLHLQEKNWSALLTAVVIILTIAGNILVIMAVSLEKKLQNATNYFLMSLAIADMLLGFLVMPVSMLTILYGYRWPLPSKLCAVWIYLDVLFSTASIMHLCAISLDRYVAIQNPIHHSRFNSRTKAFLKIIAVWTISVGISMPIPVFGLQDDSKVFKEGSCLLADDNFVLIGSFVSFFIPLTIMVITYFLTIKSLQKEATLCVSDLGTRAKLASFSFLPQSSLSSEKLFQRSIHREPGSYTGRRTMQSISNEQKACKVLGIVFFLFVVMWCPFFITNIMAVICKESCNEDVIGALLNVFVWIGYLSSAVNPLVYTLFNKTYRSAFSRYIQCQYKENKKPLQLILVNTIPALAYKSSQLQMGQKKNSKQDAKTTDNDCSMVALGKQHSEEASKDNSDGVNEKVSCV
Method in brief: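 Antagonist-mode intracellular calcium assay: DOI (4 nM) added after 5 min compound pre-incubation at room temperature to dye-loaded HTR2A-CHO cells. Fluorescence followed for 3 min, sampled every second.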

[14] = target: 5-hydroxytryptamine receptor 2A (Homo sapiens) (UniProt P28223); experiment: 5-hydroxytryptamine receptor 2A (HTR2A) small molecule agonists, cell-based qHTS assay (AID 1963587); further: nearly all actives have a fitted effect of over 30% in size
Method in brief: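 HTR2A-CHO cells, plated 18 h at 37 C/5% CO2, dye-loaded 1 h at 37 C; compounds in DMSO added by pin tool (agonist mode). Intracellular calcium flux read as kinetic fluorescence on FDSS over 2 min at 1 s intervals.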

[15] = target: Muscarinic acetylcholine receptor M1 (Homo sapiens) (UniProt P11229); experiment: Cholinergic receptor muscarinic 1 (CHRM1) small molecule antagonists, cell-based qHTS assay (AID 1963588); further: nearly all actives have a fitted effect of over 40% in size
Method in brief: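 CHRM1-CHO calcium-flux assay, antagonist mode. Cells were seeded 18 h, dye-loaded 1 h at 37 C and given compound for 5 min at RT, then acetylcholine was added at 50nM. FDSS fluorescence was read 3 min; 15 concentrations, three runs.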

[16] = cAMP Responsive Elements (CRE) small molecule antagonists, cell-based qHTS assay (AID 1963591; active means well fitted inhibition curve with a large enough effect in the signal ratio in the repeat runs, not every such curve was filed as active; the % refers to the signal ratio)
Method in brief: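 Antagonist mode: test compounds are co-incubated with the adenylyl cyclase activator NKH477 (0.25 uM final) on CRE-bla HEK293T cells for 3 h at 37 °C, followed by LiveBLAzer substrate loading.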

[17] = target: D(2) dopamine receptor (Homo sapiens) (UniProt P14416); experiment: Dopamine D2 receptor (DRD2) small molecule agonists, cell-based qHTS assay (AID 1963594); further: nearly all actives have a fitted effect of over 35% in size
Method in brief: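 HEK293 cells stably expressing DRD2 were cultured 24 h at 37 C, then given Ro20-1724 (0.1 mM final) and compounds for 10 min at room temperature. NKH477 (200nM) was then added for 30 min. cAMP was read by HTRF.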

[18] = target: KiSS-1 receptor (Homo sapiens) (UniProt Q969F8); experiment: Human kisspeptin (KISS1R) small molecule agonists, calcium flux assay in KISS1R-HEK293 cells (AID 1920064; active means well fitted activation curve with a large enough effect in the repeat runs)
Chain of KiSS-1 receptor (Homo sapiens) (Q969F8 whole entry, looked up): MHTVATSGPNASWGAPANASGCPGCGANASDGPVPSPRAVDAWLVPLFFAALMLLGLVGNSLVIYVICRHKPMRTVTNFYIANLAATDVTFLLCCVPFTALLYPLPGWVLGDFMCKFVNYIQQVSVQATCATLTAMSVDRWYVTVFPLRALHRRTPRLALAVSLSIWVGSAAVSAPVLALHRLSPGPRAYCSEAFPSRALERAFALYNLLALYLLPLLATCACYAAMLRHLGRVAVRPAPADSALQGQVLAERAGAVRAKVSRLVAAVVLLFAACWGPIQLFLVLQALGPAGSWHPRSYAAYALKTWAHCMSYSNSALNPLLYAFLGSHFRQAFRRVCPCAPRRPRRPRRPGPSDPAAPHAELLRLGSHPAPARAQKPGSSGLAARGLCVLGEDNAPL
Method in brief: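 Cells plated and incubated 18 h; dye added, 1 h at 37 C; compounds in DMSO pinned in; signal read at 480/540 nm every second for 3 min. Each compound tested at 15 concentrations in triplicate.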

[19] = target: Beta-2 adrenergic receptor (Homo sapiens) (UniProt P07550); experiment: Adrenergic beta2 receptor (ADRB2) small molecule agonists, cell-based qHTS assay (AID 1963593);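 further: CHO cells stably overexpressing human ADRB2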
Method in brief: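 CHO cells stably over-expressing ADRB2 were plated overnight at 37C, then dosed with compounds plus a stimulation mix containing 100uM IBMX and 25uM Ro-20-1724 for 0.5hr at room temperature. cAMP was measured by HTRF competition, 1hr.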

Measured: Potency

O=C(N[C@H]1CN2CCC1CC2)c1cc2ccoc2cn1
not listed: [13] | [14] | [15] | [16] | [17] | [18] | [19]
inactive: all other assays above

CC(=O)NNc1ccccc1
not listed: [3] | [4] | [6] | [8] | [11] | [18] | [19]
inactive: all other assays above

CC(C)(C)C(O)/C(=C\c1ccc(Cl)cc1Cl)n1cncn1 (stereo not drawn)
not listed: [2] | [8] | [9] | [10] | [12] | [14] | [16] | [19]
inactive: all other assays above

CCOP(=O)(OCC)Oc1nc(Cl)c(Cl)cc1Cl
inactive: [1] | [18] | [6] | [7] | [13] | [14] | [15] | [17]

CC(C)CC(=O)N[C@H](C(=O)N[C@H](C(=O)N[C@@H](CC(C)C)[C@@H](O)CC(=O)N[C@@H](C)C(=O)N[C@@H](CC(C)C)[C@@H](O)CC(=O)O)C(C)C)C(C)C (Isovaleryl-VV[Sta]A[Sta]-OH)
inactive: [13] | [14] | [15] | [9]

CC(C)=CCOc1c2occc2cc2ccc(=O)oc12
not listed: [2] | [10]
inactive: all other assays above

CSCC[C@H](NC(=O)[C@H](Cc1c[nH]c2ccccc12)NC(=O)CCNC(=O)OC(C)(C)C)C(=O)N[C@@H](CC(=O)O)C(=O)N[C@@H](Cc1ccccc1)C(N)=O
inactive: [13] | [15] | [9]

CN(C)CCCCCCN(C)C
inactive: [3] | [4] | [5] | [6] | [7] | [8]

CCCCCC[N+](=O)[O-]
not listed: [18]
inactive: all other assays above

CCC1(c2cnc[nH]2)Cc2ccccc2C1
inactive: [3] | [4] | [5] | [8]

NC(=O)CC[C@@H]1NC(=O)[C@H](Cc2ccccc2)NC(=O)[C@H](Cc2ccc(O)cc2)NC(=O)CCSSC[C@@H](C(=O)N2CCC[C@H]2C(=O)N[C@@H](CCCN=C(N)N)C(=O)NCC(N)=O)NC(=O)[C@H](CC(N)=O)NC1=O
inactive: [14] | [15] | [9]

CC(C)(C)c1ccc(O)cc1
inactive: [13] | [14] | [15] | [11] | [19] | [17] | [12]

CCCCC(CC)COC(=O)c1ccccc1C(=O)OCC(CC)CCCC (stereo not drawn)
inactive: [1] | [2] | [3] | [6] | [11] | [12]

c1ccccc1
inactive: [3] | [4] | [5] | [6] | [7] | [8]

Cc1ncc(C[n+]2csc(CCO)c2C)c(N)n1
not listed: [6] | [14] | [17] | [18] | [19]
inactive: all other assays above

CN1CCc2cc3c(cc2C1O)OCO3 (stereo not drawn)
inactive: [1] | [18] | [2] | [7] | [13] | [14] | [11] | [17] | [12]

CCCC(Cn1cncn1)c1ccc(Cl)cc1Cl (stereo not drawn)
not listed: [1] | [10] | [12] | [14] | [16] | [19]
inactive: all other assays above

Oc1c(Cl)cc(Cl)cc1Cl
inactive: [13] | [14] | [15] | [9] | [17] | [12]

O=S(=O)(O)c1cc(O)ccc1O
inactive: [6] | [7]

C#C[C@]1(O)CC[C@H]2[C@@H]3CCC4=CC(=O)CCC4=C3C=C[C@@]21CC
inactive: [1] | [18] | [2] | [14] | [15] | [9] | [17] | [12]

O=C(NC(=O)c1c(F)cccc1F)Nc1ccc(Oc2ccc(C(F)(F)F)cc2Cl)cc1F
inactive: [2] | [3] | [4] | [5] | [6] | [7] | [15] | [19] | [17]
